Experimental data from PubChem BioAssay (Tox21).
Results filed as inconclusive are left out. Unmarked numbers belong to inactive results. Active and inactive are the calls of the source. Calls come from the whole dose curve; as a rule, active = well fitted inhibition curve with a large enough effect in the repeat runs; inconclusive = weak or mixed curves, or effect the other way; inactive = no such curve, though single readings can be large or run the other way. Positions of bridges follow the written chain, without caps; N, C: chain ends. Non-standard residues stand in square brackets, D forms with d. Residues, ends and D or L forms follow the SMILES beside them. hArg = N=C(N)NCCCC[C@H](N)C(=O)O; Mpa = O=C(O)CCS

Target: Nuclear receptor subfamily 1 group I member 3 (Homo sapiens) (UniProt Q14994)
Assay: qHTS assay to identify small molecule antagonists of the constitutive androstane receptor (CAR) signaling pathway (AID 1224838);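 note: HepG2 cells stably expressing hCAR with CYP2B6 luciferase reporter stimulated by CITCO; nearly all actives have a fitted effect of over 40% in size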
Conditions: HepG2-CYP2B6-hCAR luciferase, CITCO-stimulated, 24 h; series mostly up to 92.4 µM; activity, negative = inhibition: at the top concentration
Source text: U.S. Tox21 Program National Center for Advancing Translational Sciences [NCATS] NIH Chemical Genomics Center [NCGC] U.S. Environmental Protection Agency [EPA] National Institutes of Environmental Health Sciences [NIEHS] National Toxicology Program [NTP] U.S. Food and Drug Administration [FDA] Tox21 Assay Overview: The constitutive androstane receptor (CAR) is a nuclear receptor which regulates multiple drug metabolizing enzymes (DMEs) and transporters. Activating CAR will generally increase the transcription and subsequent translation of CYP2B6 and CYP3A4. These two DMEs represent about 50% of the drug metabolizing potential in the body. When CAR is deactivated, the metabolizing potential in the body will decrease, subsequently increasing the toxicity in the body or lowering the therapeutic potential of a pro-drug. Recently, there have also been studies performed indicating CARs role in energy metabolism and cancer therapy. Therefore, inhibiting CARs activity could have a potential effect on diabetes and cancer. Identifying environmental toxins and compounds which modulate CAR, through the use of the Tox21 10K compound collection, will be an important step in determining the toxicity and potential therapeutic effects these factors will have on the human body.
Tox21 Assay Protocol Summary: A double-stable (hCAR and CYP2B6-2.2kb) transfected cell line, derived from human hepatoma (HepG2) cells, was utilized for the duration of the quantitative high-throughput screens. The HepG2-CYP2B6-hCAR cells suspended in DMEM culture medium supplemented with 10% FBS, 5 ug/mL blasticidin, 0.5 mg/mL geneticin, 100 U/mL penicillin and 100 ug/mL streptomycin were dispensed at 2500 cells/4 uL/well in 1536-well white solid bottom plates using a Multidrop Combi. After the assay plates were incubated at 37 C/5% CO2 for 4 hrs, 23 nL of compounds at 15 concentrations (from 5-48 columns) or positive control (from 1 to 4 columns) were transferred to the assay plates using a Pintool station. One uL of CITCO, was added using a Flying Reagent Dispenser to generate a final concentration of 50 nM CITCO inside each well. After a 24 hr incubation period at 37 C/5% CO2, four uL of ONE-Glo reagent was added into the assay plates using a Flying Reagent Dispenser. After a 30 min incubation period at room temperature, the luminescence intensity in the assay plates was measured using a ViewLux plate reader.
% is set by controls: 0 for no effect and ±100 for the full control effect; potency is the fitted concentration of half-maximal effect.

Chain of Nuclear receptor subfamily 1 group I member 3 (Homo sapiens) (Q14994 whole entry, looked up): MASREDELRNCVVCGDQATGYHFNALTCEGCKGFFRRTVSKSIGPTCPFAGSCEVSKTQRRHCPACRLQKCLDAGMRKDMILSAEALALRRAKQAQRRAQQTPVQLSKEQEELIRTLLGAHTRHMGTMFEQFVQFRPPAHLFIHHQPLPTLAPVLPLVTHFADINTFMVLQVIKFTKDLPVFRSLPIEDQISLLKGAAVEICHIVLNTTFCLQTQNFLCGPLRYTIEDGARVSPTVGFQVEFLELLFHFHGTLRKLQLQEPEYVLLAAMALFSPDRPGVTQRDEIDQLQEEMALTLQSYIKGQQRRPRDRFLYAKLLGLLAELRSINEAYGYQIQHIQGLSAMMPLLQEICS

| SMILES | activity, negative = inhibition | Potency |
| --- | --- | --- |
| O=Cc1cc2ccccc2o1 | -6.08% | – |
| CCCCOCCOC(=O)COc1ccc(Cl)cc1Cl | -7.16% | – |
| O=C(O)[C@H](O)c1ccccc1 | -9.7% [at 42.5 µM] | – |
| Cc1c(N)cccc1Cl | 11.3% | – |
| CCOc1cccc(N)c1 | 34.6% | – |
| NC(=O)[C@@H]1CSSCCC(=O)N[C@@H](CCCCN=C(N)N)C(=O)NCC(=O)N[C@@H](CC(=O)O)C(=O)N[C@@H](Cc2c[nH]c3ccccc23)C(=O)N2CCC[C@H]2C(=O)N1 ([Mpa][hArg]GDWPC-NH2; disulfide 1-7) | -18.9% [at 42.5 µM] | – |
| CC(C)NCC(O)c1ccc2ccccc2c1 (stereo not given) | 20.3% [at 42.5 µM] | – |
| CN1CCOC(c2ccccc2)c2ccccc2C1 (stereo not given) | -13.2% [at 42.5 µM] | – |
| COc1cc2c(cc1OC)C(=O)C(CC1CCN(Cc3ccccc3)CC1)C2 (stereo not given) | 14.1% [at 42.5 µM] | – |
| CC1=NN(c2ccc(S(=O)(=O)O)cc2)C(=O)C1 | -16.9% | – |
| O=C1c2ccccc2C(=O)c2cc(Cl)ccc21 | 54.9% [at 8.39 µM] | – |
| CC1CCc2c(N3CCC(O)CC3)c(F)cc3c(=O)c(C(=O)O)cn1c23 (stereo not given) | – | 23.7 µM (active) |
| COc1c2occc2c(OC)c2c(=O)cc(C)oc12 | 137% [at 42.5 µM] | – |
| C[C@H]1[C@@H](c2ccccc2)NC(=O)N1C | 22.6% | – |
| OCC(O)CN1CCN(c2ccccc2)CC1 (stereo not given) | 0.272% [at 42.5 µM] | – |
| COc1cc2c(cc1OC)CN(C(=O)[C@H](C)N[C@@H](CCc1ccccc1)C(=O)O)[C@H](C(=O)O)C2 | -3.62% [at 42.5 µM] | – |
| COC(=O)/C=C\C(=O)O | 40.2% | – |
| CCC(=O)CC | -5.02% | – |
| COc1ccc2c(c1)c1c3n2CCN(C)C3=NCC1 | 13.7% [at 42.5 µM] | – |
| CC(=O)CC(=O)OC(C)(C)C | -1.75% | – |

| SMILES | activity, negative = inhibition | Potency |
| --- | --- | --- |
| Cn1nnc2c(C(N)=O)ncn2c1=O | 8.81% [at 42.5 µM] | – |
| c1ccc2cnccc2c1 | -0.814% | – |
| CC1(C)[C@H]2CC[C@](C)(C2)[C@H]1O | 8.68% | – |
| CCCCOC(=O)C(C)O (stereo not given) | -2.13% | – |
| OC[C@@H](O)C(O)[C@@H](O)CO (stereo not given in full) | -19.3% | – |
| Fc1ccccc1 | -15.9% | – |
| O=C(O)c1cc2ccccc2nc1C(=O)O | 20.7% | – |
| CC(CO)(CO)CO | 2.35% | – |
| CCOc1ccccc1OCC1CNCCO1 (stereo not given) | 47.6% [at 42.5 µM] | – |
| CCCCOC(=O)[C@H](C)O | 12.9% | – |
| CCCSSCCC | -1.66% | – |
| CCCCCCCCCCCCCBr | -1.15% | – |
| CSc1cnccn1 | 7.98% | – |
| CC(=O)C1C(=O)C=C(C)OC1=O (stereo not given) | -4.16% | – |
| CCCCCCCCCOC(=O)CCCCC(=O)OCCCCCCC | 14.4% | – |
| CC(C)NC(=O)c1ccc(C=O)cc1 | 14.2% [at 42.5 µM] | – |
| CCCC(=O)Nc1ccc(OCC(O)CNC(C)C)c(C(C)=O)c1 (stereo not given) | -0.695% [at 42.5 µM] | – |
| CCCCCCCCCCCCCCCCCC#N | 9.84% | – |
| COCCc1ccccn1 | 10.6% [at 42.5 µM] | – |
| O=C[O][Al]([O]C=O)[O]C=O | -14.2% | – |
